Experimental findings from PubChem BioAssay are described below.

Molecules are shown by their SMILES. Activity calls are given as the source filed them. Unless noted, no rule for the calls is given here.

Assay [1] in a line: resazurin metabolic signal in HepG2 cells – cell-based, resazurin fluorescence, 24 h, PK04 Diversity Set, profiling panel (AID 1172). Also: test concentration not given here. The note with it: HepG2 viability, higher = more signal. Background: Resazurin is reduced to fluorescent resorufin, in cell work by metabolically active cells.
Assay [2] can be described thus: budding yeast growth changes without added modifier – OD600, strain BY4716, 24 h, basal condition, primary screen (AID 1173). The note with it: S. cerevisiae BY4716 growth, OD600, 24 h; higher = more signal, called active from +8 up or from −8 down.
The nature of assay [3]: viability profiling in MM1S myeloma cells – cell-based, resazurin fluorescence, basal, 24 h, PK04 Diversity Set, profiling panel (AID 1174).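 Also: MM1S multiple myeloma cell line; test concentration not given here.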 The settings on record: higher = more signal, called active from +8 up or from −8 down.
In assay [4] the target is Dihydroorotate dehydrogenase (quinone), mitochondrial (Plasmodium falciparum (isolate 3D7)) (UniProt Q08210). Description: inhibition of P. falciparum DHODH – biochemical, C-terminal His tag, absorbance 600 nm, primary screen (AID 1175).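 Also: recombinant parasite enzyme with a five histidine tag at its C terminus; test concentration not given here.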 The note with it: PfDHODH enzyme, DCIP absorbance 600 nm; higher = more signal, called active from +8 up or from −8 down.
Assay [5] is described as follows: inhibition of PAO1 biofilm formation – strain PAO1, LB-PBS medium, absorbance 600 nm, primary screen (AID 1176). Also: test concentration not given here. The note with it: P. aeruginosa PAO1 growth/biofilm, A600, 12 h; higher = more signal.
Assay [6] is described as follows: growth modulation of vineyard yeast isolate – strain RM11-1a, OD600, basal, 24 h, primary screen (AID 1177).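 Also: cultures grown under basal conditions with no added stressor; test concentration not given here.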 The note with it: S. cerevisiae RM11-1a growth, OD600, 24 h; higher = more signal, called active from +8 up or from −8 down.
The nature of assay [7]: growth of efflux-deficient E. coli DRC39 – strain DRC39, OD650, 24 h, E. coli filamentation inducers, primary screen (AID 1178).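 Also: growth measured as culture turbidity by optical density at 650 nm; test concentration not given here.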 The note with it: E. coli DRC39 acrAB, higher = more signal, called active from +8 up or from −8 down.
Assay [8] can be described thus: growth of efflux-deficient E. coli DRC39 – strain DRC39, OD650, 48 h, E. coli filamentation inducers, primary screen (AID 1179).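 Also: screen aims at cell division blockers that make cells filament.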 The settings on record: E. coli DRC39 delta-acrAB growth, higher = more signal, called active from +8 up or from −8 down.
Assay [9] is described as follows: viability profiling in RPMI8226 myeloma cells – cell-based, resazurin fluorescence, basal, 24 h, PK04 Diversity Set, profiling panel (AID 1180).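 Also: RPMI8826 multiple myeloma cell line at 5000 cells per well; test concentration not given here.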 The note with it: higher = more signal.
The target of assay [10] is E3 ubiquitin-protein ligase XIAP (Homo sapiens) (UniProt P98170). The assay is described as follows: small molecules binding XIAP protein – biophysical, small-molecule microarray, fluorescence 635 nm, primary screen (AID 1181).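 Also: score merges 667 nm emission and signal to noise over triplicate slides.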 The settings on record: higher = more signal.
Chain of E3 ubiquitin-protein ligase XIAP (Homo sapiens) (P98170 whole entry, looked up): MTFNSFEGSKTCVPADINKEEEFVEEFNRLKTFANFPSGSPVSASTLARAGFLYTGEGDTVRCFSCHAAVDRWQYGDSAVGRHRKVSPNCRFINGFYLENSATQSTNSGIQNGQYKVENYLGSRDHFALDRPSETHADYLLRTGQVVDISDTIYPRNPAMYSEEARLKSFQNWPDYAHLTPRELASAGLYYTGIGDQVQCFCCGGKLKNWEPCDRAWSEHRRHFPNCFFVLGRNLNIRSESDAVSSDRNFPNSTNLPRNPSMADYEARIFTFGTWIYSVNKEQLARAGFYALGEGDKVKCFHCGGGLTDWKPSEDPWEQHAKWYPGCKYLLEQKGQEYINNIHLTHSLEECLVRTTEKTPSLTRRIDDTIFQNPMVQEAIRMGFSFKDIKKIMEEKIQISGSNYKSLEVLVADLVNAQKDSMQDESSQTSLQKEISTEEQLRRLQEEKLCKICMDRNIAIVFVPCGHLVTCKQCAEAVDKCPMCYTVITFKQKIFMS

Chain of Dihydroorotate dehydrogenase (quinone), mitochondrial (Plasmodium falciparum (isolate 3D7)) (Q08210 whole entry, looked up): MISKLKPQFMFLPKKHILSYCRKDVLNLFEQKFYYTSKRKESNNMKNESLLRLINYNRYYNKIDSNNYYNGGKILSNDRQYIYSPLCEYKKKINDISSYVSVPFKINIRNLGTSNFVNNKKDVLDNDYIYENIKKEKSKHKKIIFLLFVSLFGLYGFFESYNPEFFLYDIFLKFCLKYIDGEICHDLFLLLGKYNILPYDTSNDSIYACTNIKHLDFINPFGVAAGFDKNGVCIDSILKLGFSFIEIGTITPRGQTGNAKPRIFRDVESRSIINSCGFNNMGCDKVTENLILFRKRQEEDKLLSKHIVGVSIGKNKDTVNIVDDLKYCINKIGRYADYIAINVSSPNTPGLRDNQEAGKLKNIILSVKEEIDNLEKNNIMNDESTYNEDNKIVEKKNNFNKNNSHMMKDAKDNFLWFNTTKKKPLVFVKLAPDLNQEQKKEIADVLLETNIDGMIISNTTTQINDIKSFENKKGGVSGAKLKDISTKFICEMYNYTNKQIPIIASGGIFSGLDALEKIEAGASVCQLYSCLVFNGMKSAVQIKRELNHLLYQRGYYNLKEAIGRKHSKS

`COc1ccc([Si](C)(C)[C@@H]2[C@@H](CCO)O[C@]3(C(=O)N(Cc4cccc(N(C=O)c5ccccc5)c4)c4ccccc43)[C@H]2C)cc1`: the z-score in assay [1] is -2.41; in assay [2] it was 1.27 (inactive); in [3], -3.21 (inactive); in assay [5], -0.0818 (inactive); in [6], 4.68 (inactive); in assay [7] it was -0.818 (inactive). Besides, the z-score was -1.62 (inactive) in assay [8] and -2.73 in [9]. For the same compound, the composite z-score was -0.82 (inactive) in assay [4] and 0.0449 in assay [10].

With `COCCOC(=O)N1C(=O)[C@@]2(c3cc(C#CC4=CCCCC4)ccc31)[C@H](c1ccc(OCCO)cc1)N1[C@H](c3ccccc3)[C@H](c3ccccc3)OC(=O)[C@H]1[C@@H]2C(=O)Nc1nc2ccccc2s1`, the z-score is 1.16 in assay [1]; 1.65 (inactive) in assay [2]; -0.396 (inactive) in assay [3]; 3.34 (inactive) in assay [5]; 2.68 (inactive) in assay [6]; -0.169 (inactive) in [7]. For the same compound, the z-score in assay [8] is 0.422 (inactive); in assay [9], 0.584. Also, the composite z-score in [4] was 0.123 (inactive); in assay [10], 0.061.

On to `COCCOC(=O)N1C(=O)[C@@]2(c3cc(C#CCCO)ccc31)[C@H](c1ccc(O)cc1)N1[C@H](c3ccccc3)[C@H](c3ccccc3)OC(=O)[C@H]1[C@@H]2C(=O)N1CCCCCCC1`, for which the z-score was -0.681 in assay [1]; 0.015 (inactive) in [2]; -0.216 (inactive) in [3]; 0.915 (inactive) in assay [5]; 0.38 (inactive) in assay [6]; 0.27 (inactive) in assay [7]. Further, the z-score is -0.002 (inactive) in assay [8] and -0.98 in assay [9]. The composite z-score in [4] was 0.232 (inactive); in [10], 0.23.

As to `CC(C)N1C(=O)c2ccccc2[C@](C)(C(=O)NC2CC2)[C@@H]1c1ccc(CO)cc1`, the z-score in assay [1] was 0.989; in assay [2] it was -0.708 (inactive); in [3] it was 0.192 (inactive); in assay [5], -0.342 (inactive); in assay [6] it was 0.382 (inactive); in [7], 0.783 (inactive). Further, the z-score is 1.5 (inactive) in [8] and 0.798 in assay [9]. For the same compound, the composite z-score was -0.231 (inactive) in [4] and -0.0536 in [10].

Turning to `[N-]=[N+]=NCc1ccccc1[C@H]1OC(c2ccc(OCCCO)cc2)=N[C@@]1(Cc1ccccc1)C(=O)O`, the z-score in [1] was 1.31; in assay [2], -3.06 (inactive); in [3], -0.967 (inactive); in assay [5], -0.0862 (inactive); in assay [6], 0.816 (inactive); in assay [7], -1.13 (inactive). Further, the z-score in [8] is -0.835 (inactive); in assay [9] it was 0.273. Also, the composite z-score in [4] is -0.055 (inactive); in [10] it was -0.205.

As for `CN1C(=O)C2C=CC(C(O)C=Cc3ccc([N+](=O)[O-])cc3)N(N3CCCCC3)C2C1=O` (stereo not given), the z-score in assay [1] was -0.559; in assay [2], -1.42 (inactive); in assay [3], -1.42 (inactive); in assay [5], 1.01 (inactive); in assay [6], -0.555 (inactive); in assay [7], -0.685 (inactive). The values for the z-score in assay [8] and in [9] were -0.397 (inactive) and -1.88, respectively. Moreover, the composite z-score is -0.358 (inactive) in assay [4] and 0.142 in [10].

Consider `[N-]=[N+]=NCc1ccccc1[C@H]1OC(c2ccc(OCCCO)cc2)=N[C@@]1(Cc1ccccc1)C(=O)NCC(O)CO` (stereo not given in full), for which the z-score is 1.59 in assay [1]; -0.366 (inactive) in assay [2]; -0.327 (inactive) in [3]; 2.25 (inactive) in assay [5]; -0.405 (inactive) in assay [6]; -0.329 (inactive) in [7]. In addition, the z-score in assay [8] was -0.279 (inactive); in assay [9], -0.435. The figures for the composite z-score in assay [4] and in [10] were -0.313 (inactive) and 0.459, respectively.

As for `CO[C@H]1O[C@H](CO)[C@@H](OC(=O)Nc2ccc3c(c2)OCO3)[C@H](OC(=O)Nc2ccc3c(c2)OCO3)[C@H]1OC(=O)Nc1ccc2c(c1)OCO2`, the z-score in [1] was -0.159; in [2], 1.66 (inactive); in assay [3], -0.798 (inactive); in assay [5], 2.5 (inactive); in assay [6], 2.54 (inactive); in [7], 1.73 (inactive). Further, the z-score in assay [8] is -0.273 (inactive); in assay [9], -0.511. Besides, the figures for the composite z-score in assay [4] and in assay [10] were -0.145 (inactive) and 0.463, respectively.

Consider `CC(C)OC(=O)C1=CCC(c2cccc(Cl)c2)O1` (stereo not given), for which the z-score in assay [1] was 0.195; in [2], -5.96 (inactive); in assay [3], 0.242 (inactive); in assay [5], 0.905 (inactive); in assay [6] it was -2.25 (inactive); in assay [7] it was -0.138 (inactive). Also, the z-score in [8] was 0.143 (inactive); in assay [9] it was -0.501. Also, the composite z-score in [4] is -0.582 (inactive); in assay [10], -0.197.

In the case of `C=CCOC(=O)[C@@H]1[C@H]2C(=O)O[C@H](c3ccccc3)[C@H](c3ccccc3)N2[C@H](c2ccc(OCCOC(=O)[C@H]3C[C@H]4C(=O)N[C@@H](Cc5ccccc5)C(=O)N4[C@H]3c3ccc(O)cc3)cc2)[C@@]12C(=O)Nc1ccc(I)cc12`, the z-score in assay [1] was -0.0291; in assay [2], -0.149 (inactive); in assay [3], -1.98 (inactive); in [5], 0.932 (inactive); in assay [6], 2.52 (inactive); in [7], -1.52 (inactive). The results for the z-score in assay [8] and in assay [9] were -1.06 (inactive) and -1.01, respectively. In addition, the composite z-score was -8.55 (active) in assay [4] and -0.187 in assay [10].

For the compound `CC(C)[Si]1(C(C)C)O[C@@H](c2ccccc2)c2cc(-c3ccc(-c4ccc(Cl)c(Cl)c4)o3)nc(CCc3ccccc3)c21`, the z-score in assay [1] was -0.662; in assay [2] it was -3.29 (inactive); in [3], -0.701 (inactive); in [5], 0.726 (inactive); in assay [6] it was 0.144 (inactive); in assay [7], 0.231 (inactive). The z-score was -0.0564 (inactive) in [8] and -0.622 in [9]. Further, the composite z-score in [4] is -0.231 (inactive); in [10], -0.27.
